High-throughput results deposited in PubChem by several laboratories.
BoNT A protease – BoNT/A light chain protease inhibitors, primary screen, biochemical, flow cytometry, MLPCN library; multiplex microsphere protease substrate cleavage; inhibition, % at 10 µM; hit rate 0.17% among 360,000; note: plate controls were buffer without enzyme for full effect and enzyme alone for no effect
MazEF act – activators of E. coli MazEF toxin-antitoxin RNase, primary screen, biochemical, fluorescence, uHTS; Endoribonuclease toxin MazF (Escherichia coli (strain K12)), P0AE70; FAM/BHQ RNA-DNA oligo cleavage fluorescence, 5 h; activation, % at 20 µM; hit rate 0.32% among 350,000; AID 504720, 2011; in the data active = activation above about 50%
Target sequence (P0AE70 whole entry, looked up): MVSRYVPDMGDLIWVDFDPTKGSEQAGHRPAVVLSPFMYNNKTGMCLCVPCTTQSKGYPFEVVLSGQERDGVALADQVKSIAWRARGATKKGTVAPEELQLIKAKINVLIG
Bead autofluor – counter-screen for toxin protease inhibitors: compound fluorescence; compound autofluorescence counterscreen, microsphere flow cytometry; hits give high values; fluorescence intensity (test concentration not listed); hit rate 3.1% among 360,000; AID 624483; in the data active = fluorescence intensity above about 16000; inconclusive = no clear call, values can overlap the other calls
BoNT-F LC inh – BoNT/F light chain protease inhibitors, primary screen, biochemical, flow cytometry, MLPCN library | Multiplex microsphere protease cleavage assay | inhibition, % at 10 µM | hit rate 0.22% among 360,000; in the data active = inhibition above about 35%, passing the limit was not always enough; inconclusive = no clear call, values can overlap the other calls; note: plate controls were buffer without enzyme for full effect and enzyme alone for no effect
Anthrax LF inh2 – Bacillus anthracis LF protease inhibitors, primary screen, biochemical, multiplex microsphere, MLPCN library; Lethal factor (Bacillus anthracis), P15917; multiplex microsphere protease cleavage assay; inhibition, % at 10 µM; hit rate 0.12% among 360,000; AID 588501, 2011; note: plate controls were buffer without enzyme for full effect and enzyme alone for no effect
* hit, by the source's call; ? = inconclusive; ! = a repeat was not active. Sampled rows, rich in hits. Any-hit rate of the full collection: about 3.7%. Cut-off read from the data, not from the text of the source, unless noted: active = inhibition above about 30%; inconclusive = no clear call, values can overlap the other calls; inactive = below that.

SMILES | BoNT A protease | MazEF act | Bead autofluor | BoNT-F LC inh | Anthrax LF inh2
CCc1cc2c(SCC(=O)O)ncnc2s1 | ? | 0.7 | 18901* | -14.1 | -1.7
Cc1ccccc1OCC(O)Cn1c(=N)n(Cc2ccccc2)c2ccccc21 (stereo unspecified) | 0.1 | 39.2 | 4759 | -3.9 | -3.4
COc1cc(NC(=O)CN(C)S(=O)(=O)c2ccc3c(c2)CC(C)N3C(C)=O)cc(OC)c1OC (stereo unspecified) | -0.8 | -3.5 | 6182 | 2.9 | -0.9
CCOC(=O)c1c(CN2CCOCC2)n(C)c2cc(Br)c(O)c(CN(C)C)c12 | ? | 0.2 | 21896*! | -2.6 | -0.9
Cc1cc(C)n(-c2ccc(NC(=O)C3CCCCN3C(=O)c3cc(C)oc3C)cc2)n1 (stereo unspecified) | -1.2 | 5.3 | 6049 | 2.7 | -2.2
Cc1ccc(NC(=O)CSCC(=O)N(C)CC(=O)Nc2ccccc2C(F)(F)F)cc1 | 2.0 | 3.0 | 6020 | 9.8 | -2.2
Cc1ccc([C@H]2C[C@H](n3cc(-c4ccc(F)cc4)nn3)[C@@H](O)CN2CC2CCCCC2)cc1 | 0.2 | 4.8 | 3419 | -6.2 | 2.1
CCCCOc1ccc(C(=O)Nn2cnnc2)cc1 | ? | 8.6 | 23869* | 0.1 | -5.1
COCCn1cc(C(=O)N2CCCC(C)C2)c2c3ccccc3n(C)c2c1=O (stereo unspecified) | 0.1 | 0.3 | 11638 | 3.6 | -1.8
CCOc1ccccc1NC(=O)C1CCCN(S(=O)(=O)c2ccc3c(c2)C(C)(C)C(=O)N3C)C1 (stereo unspecified) | -0.4 | 5.4 | 5687 | -8.3 | -2.3
COc1ccc(-c2cc3ccccc3oc2=O)cc1NC(=O)c1ccc(Br)o1 | 0.5 | 13.6 | 2867 | 2.8 | -1.5
Cc1cc(C(=O)N2CCCC2C(=O)O)c(C)o1 (stereo unspecified) | 1.7 | 14.9 | 22740* | 3.2 | -2.7
C/C(=N\OC(=O)c1ccc(F)cc1)c1nccs1 | 0.2 | 7.9 | 23617* | -1.6 | -3.9
Cc1ccc(NC(=O)C2CCN(c3ncnc4c3nc3n4CCCCC3)CC2)nc1 | 1.4 | -1.6 | 5114 | -0.6 | 2.9
O=[N+]([O-])c1ccc(Nc2ccccc2F)nc1 | 0.2 | 4.3 | 4108 | -2.3 | -4.3
CCOC(=O)c1oc2ccc(S(=O)(=O)N3CCC(C)CC3)cc2c1C | -0.5 | -7.6 | 10231 | -5.5 | 1.6
CCc1ccc(NC(=O)C2C3/C=C\CCCCC32)cc1 (stereo unspecified) | -0.1 | -7.3 | 7002 | -5.8 | -4.2
C=CCn1c(SCC)nc2sc3c(c2c1=O)CCc1ccccc1-3 | -2.5 | -2.0 | 17250* | -5.0 | -1.3
Cc1nc(SCC(=O)Nc2ccc3c(c2)OCCO3)c2oc3ccccc3c2n1 | 0.3 | 53.5* | 20676* | 0.2 | 0.9
Cc1ccc(-n2nnnc2SCC(=O)NCCC2=CCCCC2)c(C)c1 | 0.0 | -3.5 | 20542* | 0.2 | -0.5
COCCNC(=O)CSc1nc2cc(OC)c(OC)cc2c(=O)n1Cc1ccco1 | ? | 10.8 | 16515* | 18.5 | -1.6
CC(=O)Nc1ccc(S(=O)(=O)N(C)CC(=O)OCC(=O)N2CC(C)OC(C)C2)cc1 (stereo unspecified) | 4.9 | 3.4 | 4116 | 3.8 | -6.0
COc1ccccc1-c1ccc(Nc2cccc(C(F)(F)F)c2)nn1 | 1.1 | 11.0 | 2907 | -12.5 | -1.3
CN(C)c1cccc(NC(=O)CCc2ccccc2)c1 | 11.7 | 2.8 | 7865 | 74.8* | 24.6
CC/C(O)=C(\C#N)c1nnc2n1CCCCC2 | 1.3 | 7.5 | 20206* | 1.1 | 0.1
SMILES | BoNT A protease | MazEF act | Bead autofluor | BoNT-F LC inh | Anthrax LF inh2
CCCCOC(=O)Nc1cccc(Cl)c1C | -2.3 | -5.9 | 21233* | -4.3 | -3.2
Cc1ccc(CN2CCN(Cc3cnc(C)[nH]3)CC2CCO)cc1 (stereo unspecified) | 0.5 | 3.8 | 4105 | -9.7 | -0.2
O/N=C1/C(=C\c2ccccc2)N2CCC1CC2 | 7.2 | -6.3 | 19798* | 8.9 | -5.4
CCN1CCN(C(=O)c2cn(CCOC)c(=O)c3c2c2ccccc2n3C)CC1 | 4.5 | 4.1 | 21067* | 4.7 | -8.5
CCC(C)N(C(=O)COC(=O)COc1c(C)cc(C)cc1C)C1CCS(=O)(=O)C1 (stereo unspecified) | 2.6 | 1.3 | 4063 | ? | -2.5
COc1ccc(CNC(=O)c2cccc(S(=O)(=O)N3CCCCC3)c2)cc1OC | -1.2 | 0.0 | 5257 | 10.7 | 2.8
COCCn1c(N2CCN(c3ccc(OC)cc3)CC2)nc2c1c(=O)n(C)c(=O)n2C | 6.0 | -0.7 | 17764* | 6.4 | -14.2
COCCNC(=O)C1(C)Oc2ccccc2NC1=O (stereo unspecified) | -0.6 | 2.0 | 2865 | 1.3 | -2.2
